Source: PubChem (several laboratories)
tim23-1 inh – growth inhibitors of tim23-1 mutant yeast. inhibition, % at 20 µM. S. cerevisiae tim23-1 growth, BacTiter-Glo luminescence, 24 h. 330,000 tested, 1.3% active;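 active = growth inhibition of the mutant yeast at or above 50%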;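 also: temperature-sensitive mutant grown at 25 °C; plate controls were DMSO-treated mutant yeast for no effect and medium wells lacking yeast for full effect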
PfHsp90 set2 – growth inhibition of yeast expressing Plasmodium Hsp90; S. cerevisiae expressing PfHsp90, BacTiter-Glo ATP, 48 h; yeast lacking PDR1 and PDR3 efflux regulators; inhibition, % at 9.4 µM; 310,000 tested, 0.32% active;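 active = every replicate shows inhibition above about 80%, whatever the replicate mean, limit read from the data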;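 also: 0% = DMSO neutral controls and 100% = 20 µM radicicol positive controls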
TIM10 inh – growth inhibitors of TIM10 yeast strain | S. cerevisiae TIM10 strain growth, BacTiter-Glo luminescence, 24 h | inhibition, % at 10 µM | 330,000 tested, 1.4% active;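 active = inhibition of 40% or more at the single tested concentration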;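 also: wild-type TIM10 isogenic control strain grown at permissive 25 °C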
SKKanGAS inh – SKKanGAS growth inhibition; S. pyogenes SKKanGAS, kanamycin growth, BacTiter-Glo, 6 h; inhibition, % at 7.5 µM; 300,000 tested, 1.3% active; AID 1662;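 active = mean replicate score, as percent of positive control median, at least 50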;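 also: strain carries kanamycin resistance gene driven by streptokinase promoter and grows in 40 µg/ml kanamycin; loss of luminescence reflects streptokinase promoter inhibition or plain growth inhibition; 0% = median of DMSO wells and 100% = positive control at its reference dose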
NALP3 yeast inh – blocks the NALP3 inflammasome reconstituted in yeast. 330,000 tested, 0.39% active. Yeast reconstituted NLRP3/ASC/caspase-1, beta-gal luminescence, 24 h. inhibition, % at 10 µM;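 active = inhibition of 50% or more; inactive = inhibition below 50%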;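 also: plate controls were induced DMSO wells for no effect and uninduced yeast grown without galactose for full effect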
tim10-1 inh – growth inhibitors of tim10-1 mutant yeast | S. cerevisiae tim10-1 ts strain growth, BacTiter-Glo, 24 h | inhibition, % at 20 µM | 330,000 tested, 2.2% active | AID 463190;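 active = inhibition of at least 40%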;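 also: mutant grown at 25 °C; 0% = DMSO wells with yeast and 100% = wells holding no yeast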
tim23-1 conf – confirmation of tim23-1 mutant yeast growth inhibitors. shares compounds with tim23-1 inh. S. cerevisiae tim23-1 growth, BacTiter-Glo luminescence, 24 h. inhibition, % at 20 µM. 4,400 tested, 83% active. AID 463218;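 active = inhibition above about 39% in either of two replicate wells at 20 µM, limit read from the data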;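 also: temperature-sensitive tim23-1 mutant grown at 25 °C; 0% = DMSO wells with yeast and 100% = medium wells without yeast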
An asterisk follows results filed as active. In the library only some 4.5% were active in any assay of this set; here they are far more common.

Cc1ccc2nc(NC(=O)c3ccco3)sc2c1 was read as tim23-1 inh 64*, PfHsp90 set2 27, TIM10 inh 26, SKKanGAS inh -4, NALP3 yeast inh 21, tim10-1 inh 37 and tim23-1 conf 38.
For CCCCn1c(N)c(N(CCOC)C(=O)CCS(=O)(=O)c2ccc(Cl)cc2)c(=O)[nH]c1=O the results were tim23-1 inh 4, TIM10 inh 11, SKKanGAS inh 0, NALP3 yeast inh 6 and tim10-1 inh 12.
N=c1sccn1CC(=O)Nc1cc(Cl)ccc1Oc1ccccc1 was read as tim23-1 inh 66*, PfHsp90 set2 3, TIM10 inh 22, SKKanGAS inh 7, NALP3 yeast inh -1, tim10-1 inh 15 and tim23-1 conf 22.
For CC(C)c1ccc(NC(=O)C(c2ccccc2)N2CCC3(CC2)OCCO3)cc1 (configuration not stated) the results were tim23-1 inh 52*, PfHsp90 set2 -19, TIM10 inh 38, SKKanGAS inh -1, NALP3 yeast inh 2, tim10-1 inh 35 and tim23-1 conf 50*.
For COCC1CCN(Cc2cn(C)nc2-c2cccc(Cl)c2)C1 (configuration not stated) the results were tim23-1 inh 3, PfHsp90 set2 10, TIM10 inh 8, SKKanGAS inh 1, NALP3 yeast inh 16 and tim10-1 inh -4.
Screening CN=c1c([N+](=O)[O-])nn(-c2ccc3c(c2)OCCO3)n1O returned tim23-1 inh 19, PfHsp90 set2 -12, TIM10 inh 15, SKKanGAS inh 10, NALP3 yeast inh 15 and tim10-1 inh -4.
Screening O=C(Nc1ccccc1Cl)c1cccc(NC(=O)c2cccs2)c1 returned tim23-1 inh 59*, PfHsp90 set2 -21, TIM10 inh 14, SKKanGAS inh 3, NALP3 yeast inh 30, tim10-1 inh 17 and tim23-1 conf 63*.
`O=c1oc(-c2cccs2)nc2ccc(Br)cc12` gave tim23-1 inh 67*, PfHsp90 set2 -31, TIM10 inh 20, SKKanGAS inh 26, NALP3 yeast inh 13, tim10-1 inh 38 and tim23-1 conf 38.
`ClC(Cl)(Cl)c1nc2ccccc2n2nncc12` gave tim23-1 inh 54*, PfHsp90 set2 -22, TIM10 inh 19, SKKanGAS inh -1, NALP3 yeast inh 25, tim10-1 inh 32 and tim23-1 conf 37.
For O=C(Oc1ccc(=O)n(-c2ccccc2)n1)c1ccc(Cl)cc1 the results were tim23-1 inh 60*, PfHsp90 set2 -29, TIM10 inh 24, SKKanGAS inh -1, NALP3 yeast inh -4, tim10-1 inh 23 and tim23-1 conf 43*.
O=C1/C(=C/c2ccsc2)N2CCC1CC2 was read as tim23-1 inh -3, PfHsp90 set2 -4, TIM10 inh 8, SKKanGAS inh -1, NALP3 yeast inh -12 and tim10-1 inh 1.
Screening Cc1cccc(C)c1OCC(=O)Nc1cccc(NC(=O)c2ccco2)c1 returned tim23-1 inh 56*, PfHsp90 set2 4, TIM10 inh 31, SKKanGAS inh 3, NALP3 yeast inh 11, tim10-1 inh 27 and tim23-1 conf 49*.
`Cn1ccnc1SCC(=O)n1c2c(c3ccccc31)CCCC2` gave tim23-1 inh 51*, PfHsp90 set2 -7, TIM10 inh 39, SKKanGAS inh -5, NALP3 yeast inh -1, tim10-1 inh 29 and tim23-1 conf 41*.
Screening COc1ccc(C2/C=C\CN(S(=O)(=O)c3ccc(C)cc3)CC(=O)N2Cc2cccc(F)c2)cc1 (configuration not stated) returned tim23-1 inh 45, PfHsp90 set2 -9, TIM10 inh -5 and tim10-1 inh 20.
For CCc1cc2c(=O)n(Cc3ccco3)c(SCC(=O)NCC3CCCO3)nc2s1 (configuration not stated) the results were tim23-1 inh 7, PfHsp90 set2 16, TIM10 inh -22, SKKanGAS inh 2, NALP3 yeast inh 14 and tim10-1 inh 9.
CC(=O)Oc1c(S(=O)(=O)c2ccc(C)cc2)c(C)nn1C(C)(C)C was read as tim23-1 inh 52*, PfHsp90 set2 -32, TIM10 inh 23, SKKanGAS inh -8, NALP3 yeast inh 20, tim10-1 inh 34 and tim23-1 conf 39.
Screening COc1ccc(-n2c(C)cc(/C=C3\SC(=S)NC3=O)c2C)cc1 returned tim23-1 inh 6, PfHsp90 set2 1, TIM10 inh -17, SKKanGAS inh 17, NALP3 yeast inh 15 and tim10-1 inh 12.
`CCN(Cc1ccccc1)C(=O)c1ccc(C)c(S(=O)(=O)N2CCCCC2)c1` gave tim23-1 inh 50*, PfHsp90 set2 -7, TIM10 inh 15, NALP3 yeast inh 17, tim10-1 inh 23 and tim23-1 conf 38.
For COc1ccc(/C=N/n2c(N)nc3ccccc32)cc1OC the results were tim23-1 inh -1, PfHsp90 set2 3, TIM10 inh -4, NALP3 yeast inh 17 and tim10-1 inh -7.
`Nc1c(N(Cc2ccco2)C(=O)c2ccc(Cl)cc2)c(=O)[nH]c(=O)n1Cc1ccccc1` gave tim23-1 inh 60*, TIM10 inh 16, NALP3 yeast inh 20, tim10-1 inh 0 and tim23-1 conf 66*.
`O=C1NC(=Nc2ccccc2Cl)S/C1=C\c1cccc([N+](=O)[O-])c1` gave tim23-1 inh 55*, PfHsp90 set2 inconclusive, TIM10 inh 36, SKKanGAS inh 13, NALP3 yeast inh 18, tim10-1 inh 17 and tim23-1 conf 63*.
For O=C(CCCN1C(=O)/C(=C/c2ccccc2Cl)SC1=S)N1CCCC1 the results were tim23-1 inh 51*, PfHsp90 set2 16, TIM10 inh 30, SKKanGAS inh 4, NALP3 yeast inh 22, tim10-1 inh 32 and tim23-1 conf 56*.
For O=C(CSc1nc2ccccc2c(=O)n1-c1ccc(F)cc1F)Nc1ccc2c(c1)CCC2 the results were tim23-1 inh 17, PfHsp90 set2 -8, TIM10 inh -1, SKKanGAS inh 4, NALP3 yeast inh 4 and tim10-1 inh 32.
O=C1NC(=S)SC1=Cc1ccccc1Cl was read as PfHsp90 set2 -8.
`C/C=C/c1ccc(OCCOc2cc(C=O)ccc2OC)c(OC)c1` gave tim23-1 inh 57*, PfHsp90 set2 21, TIM10 inh 30, SKKanGAS inh 5, NALP3 yeast inh 23, tim10-1 inh 5 and tim23-1 conf 67*.
`O=C(CCC(=O)N1CCOc2ccccc21)N1CCN(c2ccccc2)CC1` gave tim23-1 inh -9, PfHsp90 set2 2, TIM10 inh -4, SKKanGAS inh -8, NALP3 yeast inh 21 and tim10-1 inh -17.
